# Compound activity as filed in PubChem.
# Compounds with a hit are over-represented: about 0.9% of the library has one in this group of screens.
# SRC1 TRFRET art: flags TR-FRET format artefacts in PPARgamma SRC-1 recruitment agonist screen | TR-FRET ratio at 8 µM | hit rate 0.34% among 99,000 | TR-FRET detection artefact counter-screen, emission ratio; stronger effect = higher value | AID 1051; in the data active means TR-FRET ratio above about 2300
# PPARg SRC-2 ag: agonists of SRC-2 recruitment by human PPARgamma; P37231; PPARgamma LBD-SRC-2 recruitment, biochemical; activation, % at 8 µM; hit rate 0.34% among 200,000; in the data active means activation above about 22%;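 further: 0% = vehicle and 100% = reference agonist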
# Target sequence (P37231 whole entry, looked up, the tested form may be a part): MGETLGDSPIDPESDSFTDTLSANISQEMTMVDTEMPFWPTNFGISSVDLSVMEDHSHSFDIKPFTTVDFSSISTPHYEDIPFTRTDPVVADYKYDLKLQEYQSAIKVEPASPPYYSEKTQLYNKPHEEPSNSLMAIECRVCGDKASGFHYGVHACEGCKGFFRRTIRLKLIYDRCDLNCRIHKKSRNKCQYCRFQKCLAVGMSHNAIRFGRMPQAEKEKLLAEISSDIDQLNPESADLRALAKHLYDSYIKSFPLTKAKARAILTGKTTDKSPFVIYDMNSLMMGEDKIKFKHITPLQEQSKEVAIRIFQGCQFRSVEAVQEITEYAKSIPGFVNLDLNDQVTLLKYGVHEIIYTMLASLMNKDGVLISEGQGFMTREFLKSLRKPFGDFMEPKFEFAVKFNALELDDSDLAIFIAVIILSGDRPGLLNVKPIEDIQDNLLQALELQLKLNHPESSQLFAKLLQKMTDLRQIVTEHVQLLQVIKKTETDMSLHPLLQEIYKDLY
# PPARg SRC-1 ag: promotes SRC-1 coactivator recruitment by human PPARgamma. P37231. PPARgamma-SRC-1 coactivator recruitment biochemical assay. activation, % at 8 µM. hit rate 0.41% among 200,000; in the data active means activation above about 19%;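 further: 0% = DMSO and 100% = reference agonist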
# PPARg SRC3 recr: agonists of human PPARgamma SRC-3 coactivator recruitment | P37231 | biochemical PPARgamma/SRC-3 coactivator recruitment assay | activation, % at 8 µM | hit rate 0.26% among 200,000 | AID 731; in the data active means activation above about 23%;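 further: 0% = DMSO and 100% = reference agonist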
# TR-FRET SRC-2 ct: flags TR-FRET format artefacts in PPARgamma SRC-2 recruitment agonist screen; TR-FRET artefact counter-screen; stronger effect = higher value; hit rate 0.4% among 200,000; TR-FRET ratio at 8 µM; AID 1049
# SRC3 TRFRET art: TR-FRET artefact, counter-screen to PPARgamma/SRC-3 agonist assay; PPARgamma/SRC-3 format; stronger effect = higher value; TR-FRET ratio at 8 µM; hit rate 0.39% among 99,000
# PPARg SRC2 conf: human PPARgamma SRC-2 recruitment agonism, confirmation; shares compounds with PPARg SRC3 recr; biochemical SRC-2 recruitment by PPARgamma; activation, % at 8 µM; hit rate 52% among 790; in the data active means activation above about 22%;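 further: 0% = vehicle alone and 100% = reference agonist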
# PPARg SRC1 ag: confirmation of agonists of SRC-1 recruitment by human PPARgamma; shares compounds with PPARg SRC3 recr; PPARgamma–SRC-1 coactivator recruitment biochemical assay; activation, % at 8 µM; hit rate 43% among 790; AID 1300; in the data active means activation above about 20%;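 further: 0% = vehicle wells and 100% = reference agonist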
# PPARg SRC3 ag: human PPARgamma SRC-3 recruitment agonism, confirmation; shares compounds with PPARg SRC3 recr; biochemical PPARgamma-SRC-3 coactivator recruitment, agonist mode; activation, % at 8 µM; hit rate 29% among 790; AID 1301; in the data active means activation above about 24%;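 further: 0% = vehicle wells and 100% = reference agonist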
# * marks the source's active call; other numbers are inactive results; x = no result given. Unless noted, no stated cut-off is given here; in the data, active means TR-FRET ratio above about 2000; inactive means the rest.
SMILES,SRC1 TRFRET art,PPARg SRC-2 ag,PPARg SRC-1 ag,PPARg SRC3 recr,TR-FRET SRC-2 ct,SRC3 TRFRET art,PPARg SRC2 conf,PPARg SRC1 ag,PPARg SRC3 ag
COc1ccc(OCC(=O)Nc2cc(-c3nn4c(C)nnc4s3)ccc2C)cc1,x,-3.2,27.6*,24.4,1633,x,20.5,16.8,12.9
CC(=O)c1sc(NC(=O)c2ccco2)nc1-c1ccccc1,x,6.0,5.7,7.7,1647,x,x,x,x
COc1ccc(C(=O)Nc2nc3ccc4nc(C)sc4c3s2)cc1,x,14.1,66.8*,56.4*,1790,x,44.6*,28.8*,27.2*
COc1ccc(C(=O)CSc2ccccc2C(=O)O)cc1,2132,11.7,3.1,6.6,1398,1710,x,x,x
CCn1c(=O)cc(SCC(=O)N2CCN(C)CC2)c2ccccc21,x,33.8*,27.3*,39.8*,2120*,x,30.0*,19.9*,20.7
CN1CCC(NC(=S)NC2CC2)CC1,1830,-2.8,-2.1,4.4,1468,1413,x,x,x
CCn1c(=O)cc(SCC(=O)N2CCN(C3CCCCC3)CC2)c2ccccc21,x,35.2*,19.3*,36.5*,2255*,x,27.1*,17.1,18.2
Cc1ccccc1/C=C1\SC(=S)N(/N=C/c2cc([N+](=O)[O-])ccc2O)C1=O,1872,-2.4,-2.0,15.0,1392,1708,x,x,x
Cc1cccc(NC(=O)CNC(=O)COc2ccc(C(=O)c3ccc(F)cc3)cc2)c1C,1970,1.3,2.9,3.5,1480,1628,x,x,x
CCOC(=O)C1=C(C)NC(=O)/C1=C\N(C)C,1712,4.3,-0.6,3.6,1558,1548,x,x,x
O=C(CSc1ncnc2c1oc1ccccc12)NC1CCCCC1,x,24.5*,64.5*,32.9*,2101*,x,49.1*,36.8*,32.2*
Cc1sccc1C1C(C#N)=C(N)SC(N)=C1C#N,x,22.1*,10.3,33.5*,1861,x,3.5,0.9,5.0
